Reference: PubChem BioAssay (NCI)
This is part of a sample that, as a whole, favours compounds with a hit. Of some 83,000 tested, about 20% had one in any assay.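 Single-dose data. Exposure time 48 hours. Values below 10 considered active.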 Unmarked numbers belong to inactive results. Activity calls are given as the source filed them.

Tests used:
Test in all cases: NCI-60 one-dose screen, 48 h (100 = growth as untreated, 0 = no growth, -100 = all killed)
Conditions in all cases: 10 µM
[1] = system: SK-MEL-2 melanoma
[2] = system: EKVX NSCLC
[3] = system: UO-31 renal
[4] = system: TK-10 renal
[5] = system: ACHN renal
[6] = system: CAKI-1 renal
[7] = system: A498 renal
[8] = system: CCRF-CEM leukemia
[9] = system: MOLT-4 leukemia
[10] = system: SR leukemia
[11] = system: RPMI-8226 leukemia
[12] = system: OVCAR-8 ovarian
[13] = system: OVCAR-5 ovarian
[14] = system: OVCAR-4 ovarian
[15] = system: SK-OV-3 ovarian
[16] = system: OVCAR-3 ovarian
[17] = system: HS 578T breast
[18] = system: NCI/ADR-RES ovarian
[19] = system: IGROV1 ovarian

Row | SMILES | growth [1] | growth [2] | growth [3] | growth [4] | growth [5] | growth [6] | growth [7] | growth [8] | growth [9] | growth [10] | growth [11] | growth [12] | growth [13] | growth [14] | growth [15] | growth [16] | growth [17] | growth [18] | growth [19]
1 | COC(=O)c1cnc2c(c1)Oc1ccc(Cl)cc1-c1cc(C)nn1-2 | 98.3% | 71.2% | 82.8% | 95.4% | 42.4% | 57.8% | 99.2% | 121% | 102% | 89.3% | 95.6% | 96% | 89% | -13.1% (active) | 76.6% | 44.5% | 56% | 70.3% | 
2 | Cc1cc(C)c2nc(C)c(C)[n+]([O-])c2c1 | 106% | 99.1% | 88.3% | 99.3% | 109% | 96.9% | 146% | 66% | 83.1% | 82.3% | 90.7% | 94% | 99.6% | 107% | 85.4% | 110% | 112% | 104% | 
3 | CC(=O)n1nc(C(=O)OC(C)(C)C)c2cc(F)c(F)cc21 | 100% | 105% | 92.6% | 113% | 108% | 101% | 104% | 97.5% | 95% | 104% | 89.1% | 105% | 104% | 98.5% | 114% | 96.8% | 106% | 98.3% | 97.5%
4 | CCc1cc2n(n1)-c1ncc(C(=O)OC)cc1Oc1ccccc1-2 | 106% | 98.5% | 88.8% | 96.1% | 108% | 94% | 101% | 95.2% | 95% | 93.9% | 93.3% | 97.8% | 105% | 100% | 102% | 106% | 97% | 103% | 97%
5 | O=C1CC(c2cccc(-c3cccnc3)c2)=Nc2ccc(Br)cc2N1 | 49.5% | 36.9% | 41.9% | -9.34% (active) | 27.5% | 49.9% |  | 50.8% | 27.1% | 51.1% | 40.7% | 17.2% |  | -4.81% (active) | 46.5% | 45% | 27.9% | 19% | 
6 | O=C1CC[C@@H](C(=O)N[C@H]2CSSC[C@@H](C(=O)N/C=C/c3ccc(O)cc3)NC(=O)[C@H](Cc3ccccc3)NC(=O)[C@@H]3CCCN3C(=O)[C@@H]3CCCN3C2=O)N1 | 93.5% | 95% | 101% | 94.8% | 100% | 96.5% | 108% | 68% | 88.9% | 99.1% | 96.1% | 100% | 102% | 112% | 93.2% | 106% | 94.4% | 97.8% | 
7 | C[C@H](NC(=O)[C@@H]1CSSC[C@@H](NC(=O)Cc2nc3ccccc3cc2O)C(=O)NCC(=O)N1C)c1ccccc1 | 82.3% | 99.5% | 92% | 109% | 96.8% | 99.7% | 120% | 20.1% | -17.2% (active) | -3.15% (active) | 87.2% | 95.2% | 104% | 63.6% | 88.4% | 99% | 94.2% | 101% | 
8 | Nc1nsc(C(=O)c2ccc(O)cc2)n1 | 102% | 97.9% | 79.5% | 108% | 91.1% | 92% | 115% | 89.8% | 110% | 99.2% | 90.7% | 91.1% | 93.6% | 105% | 92.8% | 95.2% | 98.1% | 103% | 
9 | COC(=O)[C@]12CC[C@@H](C)[C@H](C)[C@@H]1C1=CC[C@@H]3[C@@]4(C)CC(=O)[C@H](O)[C@@]5(C)COC(=C45)C[C@@]3(C)[C@]1(C)CC2 | -74.1% (active) | -55.5% (active) | -87.5% (active) | -76.5% (active) | -83.8% (active) | -36.9% (active) | -84.1% (active) | -40.1% (active) | -54.9% (active) |  | -32% (active) | -45.2% (active) | -40.4% (active) | -85.3% (active) | -68.3% (active) | -84.7% (active) | -5.08% (active) | -59.7% (active) | -44.9% (active)
10 | CNC(=O)c1cc(Oc2ccc(NC(=O)Nc3ccc(Cl)c(OC(C)C)c3)c(F)c2)ccn1 | 50.2% | 34.8% | 45.2% | 66.7% | 41.9% | 64.1% | 48.7% | 46.8% | 30.9% | 40.8% | 26.8% | 53.9% |  | 24.1% | 82.8% | 58.3% | 64.6% | 56% | 60.8%
11 | COC(=O)c1cnc2c(c1)Oc1ccccc1-c1ccnn1-2 | 96.3% | 92.1% | 80.8% | 95.3% | 101% | 86.8% | 90.4% | 94.9% | 91.1% |  | 95% | 91.9% | 108% | 103% | 95.4% | 114% | 93.7% | 105% | 95.7%
12 | CCCCn1c(=O)[nH]c(N)c(C(c2ccc(Cl)cc2)c2c(N)[nH]c(=O)n(CCCC)c2=O)c1=O | 6.4% (active) | 48.6% | 95.4% | 50.7% | 67.2% | 90.7% | 89.3% | 16.7% | -11.8% (active) | 24.2% | 25.5% | 46.7% |  | 42.7% | 56.5% | 27.2% | 50.6% | 103% | 46%
13 | S=c1c2ncccc2c(-c2ccccn2)nn1Cc1ccccn1 | 92.1% | 99.3% | 82.2% | 99.5% | 104% | 92.1% | 134% | 84.2% | 93.3% | 87.2% | 97.9% | 106% | 111% | 97.2% | 93.5% | 115% | 111% | 103% | 
14 | c1ccc(CNc2nc(Nc3ccc(-c4nc5ccccc5[nH]4)cc3)c3cn[nH]c3n2)cc1 | -59.2% (active) | 18% | 29.9% | 20.4% | -5.37% (active) | 7.33% (active) | 27.6% | 9.8% (active) | -39.7% (active) | -13.8% (active) | 2.15% (active) | -12.5% (active) |  | 25.7% | 10.8% | -38.1% (active) | -6.55% (active) | 6.33% (active) | 36.2%
15 | CC(=O)c1ccc(NCn2nc(-c3ccc(Cl)cc3)oc2=S)cc1 | 99.3% | 103% | 95.8% | 95.9% | 96.1% | 97% | 106% | 103% | 81.8% | 85.1% | 105% | 105% | 85.2% | 113% | 94.4% | 108% | 96.2% | 101% | 
16 | CNC(=O)c1cc(Oc2ccc(NC(=O)Nc3ccc(Cl)c(OC4CCCCC4)c3)c(F)c2)ccn1 | 55.3% | 27.7% | 43.1% | 51.9% |  | 41.9% | 57.5% | 35.4% | 24.1% | 42.2% | 19.9% | 40.7% | 88.8% | 28.6% | 72.8% | 33.8% | 66% | 47.6% | 62.9%
17 | COCc1cc2c(cc1Br)OCO2 | 96.7% | 102% | 84.6% | 95.7% | 101% | 95% | 91.2% | 71.9% | 107% | 106% | 95.1% | 98.8% | 92.5% | 111% | 95.3% | 111% | 101% | 88.7% | 
